# PMC7862700, “An all-to-all approach to the identification of sequence-specific readers for epigenetic DNA modifications on cytosine”
# Legend:
# Experiment in all cases: DAPPL (digital affinity profiling via proximity ligation, sequencing); 10 mM Tris-HCl pH 7.5, 50 mM NaCl, 1 mM DTT, 4% glycerol, room temperature, 30 min; GST-TFs on glutathione beads, 16-mer random dsDNA library, 0.1% formaldehyde crosslink after washing; high values mean tight binding
# Conditions in all cases: protein: recombinant; tags: N-terminal GST; dsDNA, one strand shown
# [1] = molecular target: T1, FLI1 (Homo sapiens, UniProt Q01543 1-452)
# T1 sequence: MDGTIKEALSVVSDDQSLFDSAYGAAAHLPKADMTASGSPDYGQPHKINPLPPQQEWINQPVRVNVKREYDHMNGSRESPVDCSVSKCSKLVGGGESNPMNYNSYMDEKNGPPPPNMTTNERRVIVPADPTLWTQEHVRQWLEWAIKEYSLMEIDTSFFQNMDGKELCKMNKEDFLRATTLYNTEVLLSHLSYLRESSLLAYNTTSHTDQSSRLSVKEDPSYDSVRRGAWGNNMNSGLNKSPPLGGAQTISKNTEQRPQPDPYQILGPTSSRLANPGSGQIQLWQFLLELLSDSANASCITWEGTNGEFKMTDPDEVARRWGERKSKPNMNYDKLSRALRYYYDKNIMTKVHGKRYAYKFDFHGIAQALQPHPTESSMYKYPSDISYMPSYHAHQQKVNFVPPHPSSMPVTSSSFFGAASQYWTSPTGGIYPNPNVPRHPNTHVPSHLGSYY
# How it was run: (§1)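 Binding signal is defined as a hexamer's read frequency for one factor over its frequency for the tag-only sample. To obtain reads, GST-fused human transcription factors were expressed in yeast, captured on glutathione beads, barcoded with DNA and pooled with that sample. Pools met 200 nmole of a 16-mer random double-stranded DNA library in Tris/NaCl/DTT/glycerol buffer for 30 min at room temperature before washing, 0.1% formaldehyde crosslinking, proximity ligation (BsaI/T4 ligase, 1 h, 37 °C), PCR and Illumina NextSeq500 sequencing.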
# [2] = molecular target: T2, ELK1 (Homo sapiens, UniProt P19419 1-428)
# T2 sequence: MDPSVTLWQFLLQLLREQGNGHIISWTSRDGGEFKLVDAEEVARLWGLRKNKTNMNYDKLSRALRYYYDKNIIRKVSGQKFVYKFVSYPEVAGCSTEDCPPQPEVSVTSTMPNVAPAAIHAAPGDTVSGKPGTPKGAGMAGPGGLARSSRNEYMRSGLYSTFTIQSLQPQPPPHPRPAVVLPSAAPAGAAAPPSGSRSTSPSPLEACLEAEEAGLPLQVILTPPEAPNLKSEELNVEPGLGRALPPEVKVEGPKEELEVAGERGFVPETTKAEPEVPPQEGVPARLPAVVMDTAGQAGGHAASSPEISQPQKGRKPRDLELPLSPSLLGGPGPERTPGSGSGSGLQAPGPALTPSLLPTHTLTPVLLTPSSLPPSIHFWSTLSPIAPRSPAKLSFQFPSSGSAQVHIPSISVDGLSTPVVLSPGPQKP
# How it was run: as §1
# [3] = molecular target: T3, GABPA (Homo sapiens, UniProt Q06546 1-454)
# T3 sequence: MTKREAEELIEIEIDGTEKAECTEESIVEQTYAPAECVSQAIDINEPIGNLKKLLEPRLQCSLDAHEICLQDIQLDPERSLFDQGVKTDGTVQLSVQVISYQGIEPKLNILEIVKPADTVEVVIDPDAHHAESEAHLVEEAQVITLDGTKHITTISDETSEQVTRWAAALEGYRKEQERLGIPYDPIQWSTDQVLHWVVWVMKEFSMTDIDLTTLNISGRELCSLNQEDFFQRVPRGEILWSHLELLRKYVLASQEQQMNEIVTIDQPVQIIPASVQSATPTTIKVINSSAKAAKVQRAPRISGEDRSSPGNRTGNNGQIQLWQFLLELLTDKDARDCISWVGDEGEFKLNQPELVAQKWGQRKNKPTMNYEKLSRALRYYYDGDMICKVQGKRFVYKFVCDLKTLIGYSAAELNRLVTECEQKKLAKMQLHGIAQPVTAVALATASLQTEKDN
# How it was run: as §1
# [4] = molecular target: T4, ERG (Homo sapiens, UniProt P11308 1-479)
# T4 sequence: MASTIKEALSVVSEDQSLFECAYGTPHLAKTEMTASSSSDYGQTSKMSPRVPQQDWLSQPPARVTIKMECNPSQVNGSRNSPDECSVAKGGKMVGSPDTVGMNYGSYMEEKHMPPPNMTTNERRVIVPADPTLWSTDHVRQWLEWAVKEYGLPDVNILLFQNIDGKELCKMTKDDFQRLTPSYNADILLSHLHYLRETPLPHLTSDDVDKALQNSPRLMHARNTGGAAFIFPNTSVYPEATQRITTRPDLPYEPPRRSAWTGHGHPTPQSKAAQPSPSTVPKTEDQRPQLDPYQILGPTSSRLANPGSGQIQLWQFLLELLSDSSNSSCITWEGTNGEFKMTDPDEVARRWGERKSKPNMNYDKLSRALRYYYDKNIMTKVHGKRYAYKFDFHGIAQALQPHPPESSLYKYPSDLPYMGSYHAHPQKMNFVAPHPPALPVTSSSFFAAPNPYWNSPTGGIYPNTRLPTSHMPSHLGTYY
# How it was run: as §1
# [5] = molecular target: ELF1 (Homo sapiens, UniProt P32519 1-619)
# How it was run: as §1
# [6] = molecular target: T5, EHF (Homo sapiens, UniProt Q9NZC4 1-300)
# T5 sequence: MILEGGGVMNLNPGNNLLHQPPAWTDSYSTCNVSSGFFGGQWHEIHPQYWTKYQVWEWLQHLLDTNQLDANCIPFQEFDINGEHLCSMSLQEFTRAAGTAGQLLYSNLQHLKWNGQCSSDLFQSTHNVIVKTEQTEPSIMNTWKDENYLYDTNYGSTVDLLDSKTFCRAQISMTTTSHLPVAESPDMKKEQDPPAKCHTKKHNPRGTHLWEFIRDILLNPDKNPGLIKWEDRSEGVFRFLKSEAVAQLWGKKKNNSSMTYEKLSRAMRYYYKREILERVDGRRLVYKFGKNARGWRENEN
# How it was run: as §1
# [7] = molecular target: SPI1 (Homo sapiens, UniProt P17947 1-270)
# How it was run: as §1
# [8] = molecular target: SPIB (Homo sapiens, UniProt Q01892 1-262)
# How it was run: as §1
# [9] = molecular target: T6, ELK3 (Homo sapiens, UniProt P41970 1-407)
# T6 sequence: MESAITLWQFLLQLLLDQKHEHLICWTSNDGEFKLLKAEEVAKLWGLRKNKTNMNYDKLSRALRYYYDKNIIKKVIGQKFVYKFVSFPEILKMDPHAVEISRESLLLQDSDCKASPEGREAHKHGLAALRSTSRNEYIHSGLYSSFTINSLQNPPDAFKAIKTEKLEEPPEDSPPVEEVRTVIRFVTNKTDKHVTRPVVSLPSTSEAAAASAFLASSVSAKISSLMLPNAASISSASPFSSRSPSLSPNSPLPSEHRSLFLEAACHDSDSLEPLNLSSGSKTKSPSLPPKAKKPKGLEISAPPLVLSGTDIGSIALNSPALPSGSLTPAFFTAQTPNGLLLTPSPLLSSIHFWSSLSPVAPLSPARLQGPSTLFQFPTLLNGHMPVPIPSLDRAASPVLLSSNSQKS
# How it was run: as §1
# [10] = molecular target: T7, FEV (Homo sapiens, UniProt Q99581 1-238)
# T7 sequence: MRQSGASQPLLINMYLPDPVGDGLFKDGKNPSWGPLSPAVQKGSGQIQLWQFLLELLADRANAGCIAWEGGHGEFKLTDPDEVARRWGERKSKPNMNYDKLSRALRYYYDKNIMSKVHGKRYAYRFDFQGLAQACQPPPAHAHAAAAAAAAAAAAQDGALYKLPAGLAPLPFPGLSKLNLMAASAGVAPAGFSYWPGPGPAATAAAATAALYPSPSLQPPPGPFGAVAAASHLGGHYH
# How it was run: as §1
# [11] = molecular target: ETV5 (Homo sapiens, UniProt P41161 1-510)
# How it was run: as §1
# [12] = molecular target: T8, SPIC (Homo sapiens, UniProt Q8N5J4 1-248)
# T8 sequence: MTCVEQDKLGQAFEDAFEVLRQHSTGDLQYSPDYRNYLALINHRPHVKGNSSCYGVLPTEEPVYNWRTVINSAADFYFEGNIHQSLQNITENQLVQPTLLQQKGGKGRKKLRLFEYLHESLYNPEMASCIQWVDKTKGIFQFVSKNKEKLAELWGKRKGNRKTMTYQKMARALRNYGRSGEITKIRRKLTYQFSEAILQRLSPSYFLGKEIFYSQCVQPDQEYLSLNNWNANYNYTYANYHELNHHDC
# How it was run: as §1
# [13] = molecular target: ELF4 (Homo sapiens, UniProt Q99607 1-663)
# How it was run: as §1
# [14] = molecular target: ETV1 (Homo sapiens, UniProt P50549 1-477)
# How it was run: as §1
# [15] = molecular target: T9, ERF (Homo sapiens, UniProt P50548 1-548)
# T9 sequence: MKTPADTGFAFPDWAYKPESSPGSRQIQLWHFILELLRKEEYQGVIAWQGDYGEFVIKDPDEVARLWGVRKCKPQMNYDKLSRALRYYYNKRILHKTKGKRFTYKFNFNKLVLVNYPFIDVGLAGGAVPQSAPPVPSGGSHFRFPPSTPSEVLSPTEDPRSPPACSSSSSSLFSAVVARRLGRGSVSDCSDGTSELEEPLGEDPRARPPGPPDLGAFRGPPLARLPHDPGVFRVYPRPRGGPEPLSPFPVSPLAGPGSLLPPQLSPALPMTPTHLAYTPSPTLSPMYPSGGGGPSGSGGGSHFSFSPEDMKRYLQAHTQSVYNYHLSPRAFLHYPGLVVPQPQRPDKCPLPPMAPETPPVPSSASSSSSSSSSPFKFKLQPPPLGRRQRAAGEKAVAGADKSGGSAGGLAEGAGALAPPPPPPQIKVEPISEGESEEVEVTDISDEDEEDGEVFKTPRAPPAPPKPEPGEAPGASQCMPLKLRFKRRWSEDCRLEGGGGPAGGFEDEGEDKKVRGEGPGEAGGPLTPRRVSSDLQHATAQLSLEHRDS
# How it was run: as §1
# [16] = molecular target: T10, ETS2 (Homo sapiens, UniProt P15036 1-469)
# T10 sequence: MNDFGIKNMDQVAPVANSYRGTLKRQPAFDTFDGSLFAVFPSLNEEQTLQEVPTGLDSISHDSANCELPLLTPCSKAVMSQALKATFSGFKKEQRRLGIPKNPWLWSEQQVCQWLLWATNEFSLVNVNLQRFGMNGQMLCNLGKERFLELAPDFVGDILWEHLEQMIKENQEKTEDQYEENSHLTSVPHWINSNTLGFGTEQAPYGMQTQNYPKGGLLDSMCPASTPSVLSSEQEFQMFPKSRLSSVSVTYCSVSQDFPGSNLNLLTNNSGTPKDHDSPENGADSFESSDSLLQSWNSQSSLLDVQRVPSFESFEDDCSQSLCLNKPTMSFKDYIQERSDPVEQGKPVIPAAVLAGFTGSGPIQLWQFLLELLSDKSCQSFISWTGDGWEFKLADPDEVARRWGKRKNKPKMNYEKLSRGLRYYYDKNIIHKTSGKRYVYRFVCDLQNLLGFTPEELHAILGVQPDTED
# How it was run: as §1
# [17] = molecular target: T11, SPDEF (Homo sapiens, UniProt O95238 1-335)
# T11 sequence: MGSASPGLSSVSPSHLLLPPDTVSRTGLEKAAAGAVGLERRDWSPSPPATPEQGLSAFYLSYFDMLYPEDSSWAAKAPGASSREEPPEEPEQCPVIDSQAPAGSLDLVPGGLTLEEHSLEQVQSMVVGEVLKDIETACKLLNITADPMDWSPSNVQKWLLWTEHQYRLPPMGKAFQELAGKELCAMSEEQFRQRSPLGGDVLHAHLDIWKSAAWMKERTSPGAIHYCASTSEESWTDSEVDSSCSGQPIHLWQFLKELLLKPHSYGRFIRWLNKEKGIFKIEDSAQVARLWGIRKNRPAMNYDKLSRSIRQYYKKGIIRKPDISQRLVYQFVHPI
# How it was run: as §1
# [18] = molecular target: T12, ETV3 (Homo sapiens, UniProt P41162-2 1-143)
# T12 sequence: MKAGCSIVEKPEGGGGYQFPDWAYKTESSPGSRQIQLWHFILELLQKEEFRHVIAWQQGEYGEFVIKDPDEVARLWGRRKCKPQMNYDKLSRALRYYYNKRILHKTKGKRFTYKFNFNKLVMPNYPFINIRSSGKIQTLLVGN
# How it was run: as §1
# [19] = molecular target: ETV6 (Homo sapiens, UniProt P41212 1-452)
# How it was run: as §1
# Sequence of ETV5 (P41161 whole entry): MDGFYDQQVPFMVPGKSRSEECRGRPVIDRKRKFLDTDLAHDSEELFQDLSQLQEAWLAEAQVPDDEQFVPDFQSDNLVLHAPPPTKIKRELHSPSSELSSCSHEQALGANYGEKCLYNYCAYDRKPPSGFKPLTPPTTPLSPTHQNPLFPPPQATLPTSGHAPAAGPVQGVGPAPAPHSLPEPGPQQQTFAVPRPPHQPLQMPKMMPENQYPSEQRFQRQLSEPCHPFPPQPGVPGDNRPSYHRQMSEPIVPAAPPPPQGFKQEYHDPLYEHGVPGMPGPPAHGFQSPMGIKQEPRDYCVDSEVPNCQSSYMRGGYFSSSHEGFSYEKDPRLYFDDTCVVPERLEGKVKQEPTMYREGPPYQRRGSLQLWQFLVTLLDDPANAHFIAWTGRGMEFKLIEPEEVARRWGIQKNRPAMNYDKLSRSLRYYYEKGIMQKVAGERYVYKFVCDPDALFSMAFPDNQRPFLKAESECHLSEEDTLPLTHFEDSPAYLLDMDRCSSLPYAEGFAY
# Sequence of ETV1 (P50549 whole entry): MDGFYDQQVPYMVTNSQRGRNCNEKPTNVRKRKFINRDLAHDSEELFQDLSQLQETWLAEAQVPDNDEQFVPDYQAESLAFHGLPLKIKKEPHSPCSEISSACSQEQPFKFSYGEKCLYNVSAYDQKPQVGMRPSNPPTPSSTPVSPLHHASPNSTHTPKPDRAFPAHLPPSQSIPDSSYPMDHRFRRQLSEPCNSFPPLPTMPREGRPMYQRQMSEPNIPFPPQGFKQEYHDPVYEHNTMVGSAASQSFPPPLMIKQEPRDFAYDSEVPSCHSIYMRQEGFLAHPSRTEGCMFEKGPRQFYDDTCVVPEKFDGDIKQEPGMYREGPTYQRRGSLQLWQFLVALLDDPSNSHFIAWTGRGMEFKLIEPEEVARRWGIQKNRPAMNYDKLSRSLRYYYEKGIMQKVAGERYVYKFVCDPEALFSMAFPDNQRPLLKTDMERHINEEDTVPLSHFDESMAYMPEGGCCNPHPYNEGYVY
# Sequence of ELF4 (Q99607 whole entry): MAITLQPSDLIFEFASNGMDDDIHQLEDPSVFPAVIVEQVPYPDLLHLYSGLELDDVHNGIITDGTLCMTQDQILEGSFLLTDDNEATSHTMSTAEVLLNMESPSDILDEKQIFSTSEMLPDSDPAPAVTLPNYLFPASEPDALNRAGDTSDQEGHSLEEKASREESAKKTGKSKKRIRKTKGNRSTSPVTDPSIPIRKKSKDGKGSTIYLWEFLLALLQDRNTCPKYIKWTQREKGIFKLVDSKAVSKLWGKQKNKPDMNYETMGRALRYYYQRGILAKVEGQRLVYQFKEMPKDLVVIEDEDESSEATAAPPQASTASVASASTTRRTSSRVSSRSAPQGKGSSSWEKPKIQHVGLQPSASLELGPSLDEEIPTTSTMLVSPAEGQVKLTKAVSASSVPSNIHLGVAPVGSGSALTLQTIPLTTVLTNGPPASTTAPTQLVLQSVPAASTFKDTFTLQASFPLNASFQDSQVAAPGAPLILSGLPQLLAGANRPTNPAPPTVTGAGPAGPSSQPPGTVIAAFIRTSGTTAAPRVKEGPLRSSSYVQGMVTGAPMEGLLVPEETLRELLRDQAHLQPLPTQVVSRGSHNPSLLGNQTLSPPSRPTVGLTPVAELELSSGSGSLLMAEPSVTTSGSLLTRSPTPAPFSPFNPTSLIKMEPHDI
# Sequence of ETV6 (P41212 whole entry): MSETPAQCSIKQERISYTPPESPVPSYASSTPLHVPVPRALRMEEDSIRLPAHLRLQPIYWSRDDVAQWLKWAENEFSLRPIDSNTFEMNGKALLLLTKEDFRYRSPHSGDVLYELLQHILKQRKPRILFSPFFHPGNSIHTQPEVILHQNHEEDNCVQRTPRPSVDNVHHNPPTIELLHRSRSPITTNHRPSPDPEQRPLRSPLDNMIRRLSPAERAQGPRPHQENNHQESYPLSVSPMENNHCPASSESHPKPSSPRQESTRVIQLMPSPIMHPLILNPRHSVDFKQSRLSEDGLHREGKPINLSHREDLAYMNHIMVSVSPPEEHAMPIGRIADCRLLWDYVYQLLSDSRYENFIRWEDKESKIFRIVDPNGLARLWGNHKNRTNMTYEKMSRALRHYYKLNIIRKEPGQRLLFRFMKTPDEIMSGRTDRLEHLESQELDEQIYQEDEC
# Sequence of ELF1 (P32519 whole entry): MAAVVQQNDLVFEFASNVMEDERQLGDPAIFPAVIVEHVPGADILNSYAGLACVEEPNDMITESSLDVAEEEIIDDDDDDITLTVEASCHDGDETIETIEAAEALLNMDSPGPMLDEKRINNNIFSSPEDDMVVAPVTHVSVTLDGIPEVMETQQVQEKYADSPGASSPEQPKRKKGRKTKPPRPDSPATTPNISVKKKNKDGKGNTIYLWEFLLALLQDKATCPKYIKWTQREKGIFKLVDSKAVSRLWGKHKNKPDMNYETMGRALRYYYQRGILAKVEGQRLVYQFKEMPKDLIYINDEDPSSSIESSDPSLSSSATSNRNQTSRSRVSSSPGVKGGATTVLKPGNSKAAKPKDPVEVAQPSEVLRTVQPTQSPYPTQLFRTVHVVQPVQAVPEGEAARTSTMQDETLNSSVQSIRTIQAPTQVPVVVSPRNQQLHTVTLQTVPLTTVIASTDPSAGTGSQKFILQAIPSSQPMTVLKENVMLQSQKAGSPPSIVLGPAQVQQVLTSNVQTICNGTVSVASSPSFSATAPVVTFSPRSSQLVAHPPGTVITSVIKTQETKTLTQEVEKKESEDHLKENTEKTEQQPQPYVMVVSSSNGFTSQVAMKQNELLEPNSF
# Sequence of SPIB (Q01892 whole entry): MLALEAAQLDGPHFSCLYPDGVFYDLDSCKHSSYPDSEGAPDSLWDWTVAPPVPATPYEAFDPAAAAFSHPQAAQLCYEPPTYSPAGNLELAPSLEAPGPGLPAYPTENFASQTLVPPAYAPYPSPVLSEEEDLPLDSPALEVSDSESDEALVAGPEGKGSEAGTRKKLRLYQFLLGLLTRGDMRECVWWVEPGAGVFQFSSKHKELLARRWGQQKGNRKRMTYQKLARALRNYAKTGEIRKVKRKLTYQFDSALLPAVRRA
sequence,measurement,setting,value
GTGTCC,binding signal,[1],"1.03 fold enrichment (6-mer frequency, TF over GST control)"
same,binding signal,[2],"1.07 fold enrichment (6-mer frequency, TF over GST control)"
same,binding signal,[3],"1.1 fold enrichment (6-mer frequency, TF over GST control)"
same,binding signal,[4],"1.13 fold enrichment (6-mer frequency, TF over GST control)"
same,binding signal,[5],"1.1 fold enrichment (6-mer frequency, TF over GST control)"
same,binding signal,[6],"1.08 fold enrichment (6-mer frequency, TF over GST control)"
same,binding signal,[7],"1.08 fold enrichment (6-mer frequency, TF over GST control)"
same,binding signal,[8],"1.13 fold enrichment (6-mer frequency, TF over GST control)"
same,binding signal,[9],"1.05 fold enrichment (6-mer frequency, TF over GST control)"
same,binding signal,[10],"1.1 fold enrichment (6-mer frequency, TF over GST control)"
same,binding signal,[11],"1.16 fold enrichment (6-mer frequency, TF over GST control)"
same,binding signal,[12],"1.2 fold enrichment (6-mer frequency, TF over GST control)"
same,binding signal,[13],"1.08 fold enrichment (6-mer frequency, TF over GST control)"
same,binding signal,[14],"1.02 fold enrichment (6-mer frequency, TF over GST control)"
same,binding signal,[15],"1.06 fold enrichment (6-mer frequency, TF over GST control)"
same,binding signal,[16],"1.16 fold enrichment (6-mer frequency, TF over GST control)"
same,binding signal,[17],"1.34 fold enrichment (6-mer frequency, TF over GST control)"
same,binding signal,[18],"1.2 fold enrichment (6-mer frequency, TF over GST control)"
same,binding signal,[19],"1.02 fold enrichment (6-mer frequency, TF over GST control)"
